Data taken from PubChem BioAssay (Tox21).
Results filed as inconclusive are left out. A number with no mark means an inactive call. Calls follow the shape of the dose curve; as a rule, active = well fitted inhibition curve with a large enough effect in the signal ratio in the repeat runs (not every such curve was filed as active); inconclusive = weak or mixed curves, or effect the other way; inactive = no such curve, though single readings can be large or run the other way; the % refers to the signal ratio.

What follows are molecules tested against Peroxisome proliferator-activated receptor delta (Homo sapiens) (UniProt Q03181) (assay: qHTS assay to identify small molecule antagonists of the peroxisome proliferator-activated receptor delta (PPARd) signaling pathway (AID 743215;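 also: cells stimulated with agonist L165041 at 300 nM final during compound exposure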)). Conditions: HEK293H PPARd-UAS-bla, beta-lactamase FRET ratio, antagonist, 17 h; series mostly up to 62 µM; ratio activity, negative = inhibition: at the top concentration.
Chain of Peroxisome proliferator-activated receptor delta (Homo sapiens) (Q03181 whole entry, looked up): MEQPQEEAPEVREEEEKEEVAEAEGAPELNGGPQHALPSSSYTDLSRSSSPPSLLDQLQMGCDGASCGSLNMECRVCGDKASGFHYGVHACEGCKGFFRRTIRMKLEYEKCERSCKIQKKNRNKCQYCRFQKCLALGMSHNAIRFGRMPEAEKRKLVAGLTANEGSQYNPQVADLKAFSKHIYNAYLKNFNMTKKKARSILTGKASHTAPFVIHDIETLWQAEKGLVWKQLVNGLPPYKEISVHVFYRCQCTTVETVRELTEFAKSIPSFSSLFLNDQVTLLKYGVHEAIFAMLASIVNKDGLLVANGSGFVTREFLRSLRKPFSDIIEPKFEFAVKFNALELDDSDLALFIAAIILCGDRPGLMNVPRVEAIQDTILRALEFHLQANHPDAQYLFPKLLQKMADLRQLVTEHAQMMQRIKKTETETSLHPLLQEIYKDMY
Source text: U.S. Tox21 Program National Center for Advancing Translational Sciences [NCATS] NIH Chemical Genomics Center [NCGC] U.S. Environmental Protection Agency [EPA] National Institutes of Environmental Health Sciences [NIEHS] National Toxicology Program [NTP] U.S. Food and Drug Administration [FDA] Tox21 Assay Overview: The peroxisome proliferator-activated receptors (PPARs) are lipid-activated transcription factors of the nuclear receptor superfamily with three distinct subtypes namely PPAR alpha, PPAR delta (PPARd) and PPAR gamma. All these subtypes heterodimerizes with Retinoid X receptor (RXR) and have different physiological functions. […] To identify the compounds that inhibit PPAR-delta signaling, GeneBLAzer PPAR delta UAS-bla HEK293H cell line (Invitrogen, Carlsbad, CA, USA) containing a beta-lactamase reporter gene under the control of an Upstream Activator Sequence (UAS) was used to screen the Tox21 compound library.
Tox21 Assay Protocol Summary: PPARd-bla cells were dispensed at 3000 cells/5uL/well in 1536-well black wall/clear bottom plates using a Multidrop Combi (Thermo Fisher Scientific, Waltham, MA) dispenser. After the assay plates were incubated at 37 C and 5% CO2 for 5 h, 23 nL of compounds dissolved in DMSO, positive controls or DMSO only was transferred to the assay plate by a Pintool station (Kalypsys, San Diego, CA), followed by addition of 1ul L165041 (300 nM, final concentration in the wells). The assay plates were incubated at 37 C for 17 h, and then 1 uL of LiveBLAzerTM B/G FRET substrate was added using a Bioraptr Flying Reagent Dispenser (FRD) workstation (Beckman Coulter, Indianapolis, IN, USA). The assay plates were incubated at room temperature for 2 h and fluorescence intensity was measured by an Envision plate reader (PerkinElmer, Shelton, CT).
% is scaled to controls: 0 for no effect and ±100 for the full control effect.

SMILES | ratio activity, negative = inhibition
CCOC(=N)CC(=O)OCC | 9.34%
NC(=O)Cn1c(=O)cc(CCN2CCN(c3nccc4sccc34)CC2)c2ccc(F)cc21 | -0.926%
c1ccc(COCc2ccccc2)cc1 | -1.49% [at 80.4 µM]
CCC(C)(O)CCC=C(C)C (stereo not given) | 2.11%
COCC(O)CO (stereo not given) | 1.66% [at 80.4 µM]
CCOc1cc(N)c(Cl)cc1C(=O)NCC1CN(Cc2ccc(F)cc2)CCO1 (stereo not given) | 5.5%
CCOC(=O)c1ccccc1OC | 3.93%
O=Cc1c(Cl)cccc1Cl | 23.7% [at 80.4 µM]
Cc1ccccc1N1C(=O)c2cc(S(N)(=O)=O)c(Cl)cc2NC1C (stereo not given) | 2.99%
O=C(O)Cc1ccc(-c2ccccc2)cc1 | 4%
CC(COc1ccc(C(C)(C)C)cc1)OS(=O)OCCCl (stereo not given) | 1.75% [at 80.4 µM]
CC(=O)Nc1ccc(N)cc1 | 10.2% [at 80.4 µM]
CCCCC(CC)CNCC(CC)CCCC (stereo not given) | 3.31%
CC1=C(C=O)C(C)(C)CCC1 | 0.495%
NC(=O)N(O)[C@@H]1COc2cc(OCc3ccccc3)ccc21 | -27.5%
CN1Cc2cc(C(=O)N3CCC(C4CCNCC4)CC3)ccc2N[C@@H](CC(=O)O)C1=O | 2.42%
O=S(=O)(c1ccccc1)c1ccc(Cl)cc1 | -1.99%
Cc1ccc(/C=N/n2c(-c3ccccc3)csc2=S)cc1 | -9.6%
CCCCCCOC(=O)C(C)C | 4%
CC1(C)C2=CCCC(C)(C)[C@]23CC[C@H]1C3 | -9.62%

SMILES | ratio activity, negative = inhibition
CCC(=O)OC/C=C/c1ccccc1 | 3.64%
CCCCC1C(=O)N(c2ccccc2)N(c2ccc(O)cc2)C1=O (stereo not given) | -1.98%
CCC(C)=O | 1.91%
c1cnc2c(n1)CCCC2 | 1.95%
O=C(CCCCCCCCC#CI)Oc1ccccc1 | 4.32%
O=C(NCCCN1CCOCC1)c1ccc(Cl)cc1 | 7.08%
CC1(C)C(=O)N(Br)C(=O)N1Cl | 6.32%
OCC1CC=CCC1 (stereo not given) | 14.7%
CCCC1C(CC)=CC(CC)=CN1c1ccccc1 (stereo not given) | -5.97%
CC(Cl)C(Cl)Cl (stereo not given) | 12.2%
CCOC(=O)/C=C/C(=O)O | 1.56%
CCC(C)(C)C1CCC(O)CC1 (stereo not given) | 3.75%
C1COCO1 | 15.7%
CC(C)CCCC(=O)O | -3.58%
C[C@]12CCC(=O)C=C1C=C[C@@H]1[C@@H]2CC[C@@]2(C)[C@H]1CC[C@@]21CCC(=O)O1 | 2.84%
CC1C2CC(CC2C2CCCC(O)C2)C1(C)C (stereo not given) | -17.7%
COc1cc2[nH]c(=O)[nH]c(=O)c2cc1OC | 4.93%
CCCCCCCC/C=C\CCCCCCCC(=O)OC | 2.52%
C[N+](C)(C)CCOC(N)=O | 2.05%
NCC1CCCC(CN)C1 (stereo not given) | 12.2%
